# INS promoter inh – TRM-6 insulin promoter activity inhibition; AID 1273; hit rate 0.9% among 130,000; TRM-6 cells (human fetal islet line), insulin promoter-eGFP reporter, imaging; reporter expression induced with tamoxifen; inhibition, % at 2 µM;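 active = inhibition above the mean plus 3 SD, with well images judged a real hit on visual review, cut at about 60% in these data, passing the limit was not always enough; inconclusive = inhibition over the cutoff but images rejected on review; inactive = inhibition not above the cutoff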
# HSV replic up – HSV replication enhancement; HSV replication augmentation in cells, fold increase; maximum fold increase; hit rate 0.005% among 220,000; AID 1956; in the data active = maximum fold increase above about 1.5; inconclusive = no clear call, values can overlap the other calls; tested in PC3 cells
# Ins promoter up – MIN6 insulin promoter up-regulation. z-score at 5 µM. hit rate 0.3% among 190,000. MIN6 insulin promoter-GFP reporter, high-content imaging; active compounds read high;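 active = z-score above 3 at 5 µM with at least 500 cells counted in the well; inconclusive = wells under 500 cells, flagged as cytotoxic or low count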
# HMGR II inh – inhibitors of class II HMG-CoA reductase from Enterococcus faecalis. purified E. faecalis HMGR, NADPH absorbance 340 nm kinetic. hit rate 0.41% among 190,000. AID 1066. inhibition, % at 10 µM;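 active = inhibition above a set limit, the median over all tested compounds plus 3 SD, cut at about 9.5% in these data; inconclusive = no clear call, values can overlap the other calls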;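 also: enzyme runs in reverse so mevalonate oxidation gives rising NADPH absorbance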
# Numbers stand for hits; i = inactive; ? = inconclusive; nt = not tested or not shown; ! = not active in a repeat. Hits are enriched below; roughly 1.1% of the tested compounds scored in any of these assays.
SMILES,INS promoter inh,HSV replic up,Ins promoter up,HMGR II inh
COc1ccc(-c2cc(C(F)(F)F)nc(S(=O)(=O)CCCC(=O)Nc3cccnc3Cl)n2)cc1OC,i,i,i,i
COc1ccc2nc(SCC(=O)Nc3c(C)cccc3C)[nH]c2c1,i,i,3.26,i
NC(=O)C[n+]1cccc(/C=N/O)c1,nt,i,i,i
CC1(C)Cc2c(sc3c2C2=NCCN2C=N3)CS1,87,i,i,i
O=C(NCC(=O)N1CCN(S(=O)(=O)/C=C/c2ccccc2)CC1)c1ccc(Cl)cc1,nt,i,i,nt
O=C(Cn1nnc(-c2cccs2)n1)N1c2ccccc2Sc2ccc(C(F)(F)F)cc21,80.0,i,nt,i
Cc1ccnc2nc(C(=O)Nc3ccc(S(=O)(=O)N4CCCC4)cc3)nn12,nt,i,i,nt
COC(=O)CNC(=O)c1cc(OC)cc(OC)c1,nt,i,i,17.6
CC1CC(=O)C2=C(C1)OC(N)=C(C#N)C2c1coc2ccccc2c1=O (centres undefined),i,i,3,i
C/C(=N/Nc1ccc(C(=O)O)cc1)c1ccc(O)c(O)c1O,i,i,i,11
COc1ccc(NC(=O)N2CCN(c3cccc(C(F)(F)F)c3)CC2)cc1,75.3,i,nt,i
Cc1cccc(Cn2ccc(NC(=O)c3ccc4c(c3)OCO4)n2)c1,i,i,i,i
O=C(Nc1nnc(-c2ccncc2)o1)c1ccc(Br)s1,i,i,i,i
O=C(CN1CCN(c2ccc([N+](=O)[O-])cc2)CC1)Nc1nccs1,77,nt,i,i
CCCCn1c(N)c(NCCC(C)C)c(=O)[nH]c1=O,82,i,i,i
CCc1cccc2c(C(=O)C(F)(F)F)cn(CC(=O)N3CCOCC3)c12,nt,i,i,i
Cc1ccc(/C=N/Nc2ccc3c(C(F)(F)F)cc(C(F)(F)F)nc3n2)cc1,71,i,i,i
COCn1c(-c2ccc(OC)cc2)nc2ccccc21,92,i,i,i
O=C(Nc1ccc(S(=O)(=O)Nc2ccccc2)cc1)C1COc2ccccc2O1 (centres undefined),i,i,i,15
Cc1nn(-c2ccccc2)c(Cl)c1/C=N/NS(=O)(=O)c1ccc(Br)cc1,69.2,i,i,i
Cc1ccc(NC(=O)CN(C)C(=S)NC2CC2)cc1,nt,i,i,i
Cc1c(C=O)c(C=O)c(C)n1Cc1ccccc1,i,i,nt,i
O=C(CSc1nc(-c2ccc(F)cc2)nc2c1Cc1ccccc1O2)Nc1ccc(C(=O)O)cc1,nt,i,i,i
C=CCOC(=O)C1=C(C)NC(=S)NC1/C=C/c1ccccc1 (centres undefined),i,i,nt,i
CCOc1nc(NCc2ccco2)nc(Nc2ccccc2F)n1,i,i,nt,13
SMILES,INS promoter inh,HSV replic up,Ins promoter up,HMGR II inh
CCCCOC(C)n1cc(F)c(=O)[nH]c1=O (centres undefined),i,i,i,i
CC(=O)Nc1ccc(S(=O)(=O)N(CCO)Cc2ccccc2)cc1,i,i,nt,i
CCC(=O)Nc1ccc2c(c1)nc(CN1CCCCC1)n2C,nt,i,i,15
Cc1onc(-c2ccccc2)c1C(=O)Nc1ccc(S(=O)(=O)N2CCCC2)cc1,78,i,i,i
O=C(Nc1ccc(C(=O)O)cc1)/C(=C\c1ccc2c(c1)OCO2)NC(=O)c1ccc(Br)cc1,nt,i,i,i
Fc1ccc(-c2csc3[n+]2CCS3)cc1,i,i,nt,17
CN1C(=O)/C(=C/c2cn(CC(=O)N3CCCCC3)c3ccccc23)c2ccccc21,i,i,i,i
O=C1CCC/C(=N\NC(=O)c2ccc(COc3cccc4cccnc34)cc2)C1,i,i,i,i
O=C(CCCOc1ccccc1)Nc1cccc([N+](=O)[O-])c1,76.9,i,i,i
Cc1nn(-c2ccccc2C(=O)O)c(=O)c2ccccc12,i,i,i,i
CCOC(=O)c1c(C)[nH]c(C(=O)CC(=O)OC)c1C,nt,i,i,i
CCC(CC)NC(=O)Cc1ccc(F)cc1,nt,i,nt,i
CCSc1nnc(NC(=O)CN2C(=O)C3CC=CCC3C2=O)s1 (centres undefined),i,i,i,14
Cc1[nH]c2ccccc2c1C(=O)CN1CC(C)OC(C)C1 (centres undefined),nt,i,i,nt
O=C(CSc1nnc2ccccn12)NCc1ccco1,71,i,i,i
COC(=O)c1nnn(-c2nc(N(C)C)nc(N(C)C)n2)c1C,i,i,i,i
CN(Cc1ccccc1)c1nc(N)nc(Cl)c1C=O,i,i,i,14
O=C(Nn1c(-c2ccc(Br)cc2)nc2ccccc2c1=O)c1cccnc1,78,i,i,i
COc1ccc(NC(=O)c2ccco2)cc1NC(=O)c1ccc(Br)o1,73,i,i,i
CCN(CC)c1nc2ccccc2[nH]1,72,i,i,i
O=C(OCC(=O)N1CCc2ccccc2C1)c1cccs1,nt,i,i,i
Cc1ccc(S(=O)(=O)N2CCCCC2)c(C)c1NS(C)(=O)=O,nt,i,i,i
COc1ccc2ccc(=O)oc2c1,i,i,i,15
Cc1ccc(C(=O)NCCCn2ccnc2)cc1[N+](=O)[O-],i,i,5.5,i
